PubChem BioAssay AID588492 (Sanford-Burnham Center for Chemical Genomics, 2011)
Several values for one entry are separate records, joined by “and”; a condition that tells them apart may be missing. Equal entries are not always repeated. The whole screen tested about 360,000 compounds, of which about 2,300 (0.64%) were called active. This excerpt belongs to a sample that is enriched for actives. Unmarked numbers belong to inactive results.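 Rule for the calls: active = compounds giving at least 50% protection of heart cells from peroxide-induced death in the single-dose screen, raw or plate-pattern-corrected value; inactive = the rest.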

Assay: H9c2 cardiomyocyte survival under peroxide injury – uHTS, H9c2 cells, ATPLite luminescence, primary screen (AID 588492);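 note: 0% = DMSO wells with peroxide and 100% = DMSO wells without peroxide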
Conditions: H9c2 cardiomyocytes, 2 h, at 20 µM, active compounds read high

Question: For N#Cc1ccc(OCC(=O)Nc2nc(-c3ccccn3)cs2)cc1, which protection from H2O2 cell death is on record?
Answer: Its protection from H2O2 cell death is 69.2% (active).

Question: For COc1ccc(CNC(=O)c2ccc(NS(=O)(=O)c3ccc4[nH]c(=O)[nH]c4c3)cc2)cc1OC, which protection from H2O2 cell death is on record?
Answer: Its protection from H2O2 cell death is 0.1%.

Question: Which protection from H2O2 cell death does the source give for CCOC(=O)c1cc(-c2nnc(-c3cc(OC)c(OC)c(OC)c3)o2)c(C)nc1C here?
Answer: The protection from H2O2 cell death was 119% (active).

Question: With COc1ccc(NC(=O)CN(C)C(=O)CC2CCCCC2)cc1 as the compound, how does the protection from H2O2 cell death read?
Answer: Its protection from H2O2 cell death is 0.1%.

Question: Which protection from H2O2 cell death does the source give for COc1ccc(CCNc2cc(C)nc3c(-c4ccc(Cl)cc4)c(C)nn23)cc1OC here?
Answer: The protection from H2O2 cell death was 0.4%.

Question: Which protection from H2O2 cell death does the source give for CCCCC(=O)Nc1cc(C)c2c(=O)oc3ccccc3c2n1 here?
Answer: The protection from H2O2 cell death was 77.7% (active).

Question: With COCCNC(=S)c1ccc(OC)cc1 as the compound, how does the protection from H2O2 cell death read?
Answer: The protection from H2O2 cell death was 5.4%.

Question: With Cc1ccc(NC(=O)Cn2cccc2C2=NC(c3ccccc3)CO2)c(C)c1 (stereo unspecified) as the compound, how does the protection from H2O2 cell death read?
Answer: Its protection from H2O2 cell death is -6.9%.

Question: For [2H]C(CCOS(N)(=O)=O)c1ccccc1 (stereo unspecified), which protection from H2O2 cell death is on record?
Answer: Its protection from H2O2 cell death is 3%.

Question: For CC(C)c1cc(N=O)cc(C(C)C)c1O, which protection from H2O2 cell death is on record?
Answer: The protection from H2O2 cell death was -7%.

Question: Which protection from H2O2 cell death does the source give for Cc1ccc2c(CSc3nncs3)cc(=O)oc2c1 here?
Answer: Its protection from H2O2 cell death is -3.2%.

Question: For O=C(CCS(=O)(=O)Cc1ccccc1)Nc1ccc2c(c1)OCCO2, which protection from H2O2 cell death is on record?
Answer: The protection from H2O2 cell death was 0.6%.

Question: For C=CCn1c(Cn2nnc3ccccc32)nnc1SCC(=O)N/N=C/c1cc(Br)cc(OC)c1O, which protection from H2O2 cell death is on record?
Answer: Its protection from H2O2 cell death is 9.5%.

Question: Which protection from H2O2 cell death does the source give for CCN(CC(=O)NC(C)C)C(=O)CCNC(=O)c1ccc(Cl)cc1 here?
Answer: Its protection from H2O2 cell death is -0.7%.

Question: With CC(C)(C)OC(=O)C[C@H]1C/C=C\C[C@@H](CC(=O)N[C@H](CO)Cc2ccccc2)C(=O)NC[C@@H](c2ccccc2)OC1=O as the compound, how does the protection from H2O2 cell death read?
Answer: Its protection from H2O2 cell death is 10.5%.

Question: For CC1CCCCC1NC(=O)COc1ccc(C#N)cc1 (stereo unspecified), which protection from H2O2 cell death is on record?
Answer: Its protection from H2O2 cell death is 7%.

Question: For Cc1nc(N2CCOCC2)c2c(C)c(C(=O)Nc3ccc(C(F)(F)F)cc3)sc2n1, which protection from H2O2 cell death is on record?
Answer: Its protection from H2O2 cell death is -3.8%.

Question: Which protection from H2O2 cell death does the source give for Cc1cc(C)c(S(=O)(=O)c2ccc(F)cc2C)c(=O)[nH]1 here?
Answer: The protection from H2O2 cell death was 11.1%.

Question: Which protection from H2O2 cell death does the source give for COc1cccc(C2c3[nH]c4ccccc4c3CCN2Cc2cccc(C)n2)c1 (stereo unspecified) here?
Answer: Its protection from H2O2 cell death is -1.8%.

Question: With S=c1ccc2ccccc2[nH]1 as the compound, how does the protection from H2O2 cell death read?
Answer: The protection from H2O2 cell death was 4.8%.

Question: With COc1ccc(-n2c(SCC(=O)OC(C)C)nnc2-c2ccccn2)cc1 as the compound, how does the protection from H2O2 cell death read?
Answer: The protection from H2O2 cell death was 4%.

Question: With CCOC(=O)N1CCN(C(=O)C2CCN(c3ncnc4c3sc3cccc(F)c34)CC2)CC1 as the compound, how does the protection from H2O2 cell death read?
Answer: Its protection from H2O2 cell death is -28.4%.

Question: With O=C(CSC1=Nc2ccccc2C2=NC(c3ccccc3)C(=O)N12)NCC1CCCO1 (stereo unspecified) as the compound, how does the protection from H2O2 cell death read?
Answer: Its protection from H2O2 cell death is 29.7%.

Question: For O=C(CNC(=O)c1ccc(Cl)cc1Cl)NCC(=O)Nc1ccccc1N1CCOCC1, which protection from H2O2 cell death is on record?
Answer: Its protection from H2O2 cell death is -2.6%.

Question: For Oc1ccccc1C=NC1CCCCC1N=Cc1ccccc1O (stereo unspecified), which protection from H2O2 cell death is on record?
Answer: The protection from H2O2 cell death was 7.8%.

Question: With Nc1nonc1-n1nnc(C(=O)N/N=C/c2cc(Br)ccc2O)c1CSC1=NCCS1 as the compound, how does the protection from H2O2 cell death read?
Answer: The protection from H2O2 cell death was 56.9% (active).

Question: For O=c1[nH]cnc2c1c(-c1ccccc1)cn2-c1ccc(F)cc1, which protection from H2O2 cell death is on record?
Answer: Its protection from H2O2 cell death is -5.8%.

Question: Which protection from H2O2 cell death does the source give for O=C(OCc1nnc(-c2ccccc2)o1)c1cc(=O)[nH]c2ccccc12 here?
Answer: The protection from H2O2 cell death was 3.9%.

Question: For COc1ccc2c(c1)c(=Cc1ccc(N(C)C)cc1)c1cc(-c3ccccc3)[n+](C)n12, which protection from H2O2 cell death is on record?
Answer: Its protection from H2O2 cell death is -20%.

Question: For COc1ccccc1NS(=O)(=O)c1ccc(C)c(C(=O)NNC(=O)c2csc(N3CCOCC3)n2)c1, which protection from H2O2 cell death is on record?
Answer: Its protection from H2O2 cell death is 8.3%.

Question: With CC(C)C1CCN(C(=O)C2CCC(=O)N(C3CCCCCC3)C2)CC1 (stereo unspecified) as the compound, how does the protection from H2O2 cell death read?
Answer: Its protection from H2O2 cell death is -2.1%.

Question: Which protection from H2O2 cell death does the source give for COc1ccc(C(C(=O)NCc2ccccc2)N(Cc2cccs2)C(=O)c2cnccn2)cc1 (stereo unspecified) here?
Answer: Its protection from H2O2 cell death is 79.8% (active).

Question: With Cc1cc2c(cc1S(=O)(=O)CCC(=O)NCc1ccccc1)OCC(=O)N2 as the compound, how does the protection from H2O2 cell death read?
Answer: The protection from H2O2 cell death was 2.9%.

Question: For COc1ccc(CNC(=O)C(c2ccc(O)cc2)N(Cc2ccco2)C(=O)c2snc(C(N)=O)c2N)cc1 (stereo unspecified), which protection from H2O2 cell death is on record?
Answer: Its protection from H2O2 cell death is 49%.

Question: For COc1cc(OC)nc(N/N=C(\c2ccccc2)c2ccncc2)n1, which protection from H2O2 cell death is on record?
Answer: Its protection from H2O2 cell death is -2.9%.

Question: With COc1ccc(Cl)cc1NC(=O)CCS(=O)(=O)c1cc2c(cc1C)NC(=O)CO2 as the compound, how does the protection from H2O2 cell death read?
Answer: Its protection from H2O2 cell death is 54.6% (active).

Question: For CCCn1c(SCC(=O)c2ccc3c(c2)OCCO3)nnc1C(C)C, which protection from H2O2 cell death is on record?
Answer: The protection from H2O2 cell death was 2.3%.

Question: For Cc1ccc(C)c(NC(=O)COC(=O)c2nn(C)c(=O)c3ccccc23)c1, which protection from H2O2 cell death is on record?
Answer: The protection from H2O2 cell death was 7%.

Question: Which protection from H2O2 cell death does the source give for COc1ccc(-c2ccc(C(=O)NC(C)C)c3occc23)c(C)c1 here?
Answer: The protection from H2O2 cell death was 5.9%.

Question: With CCCc1nc2ccccc2c(C(=O)OCc2nnc(-c3cc(OC)c(OC)c(OC)c3)o2)c1CC as the compound, how does the protection from H2O2 cell death read?
Answer: Its protection from H2O2 cell death is 64.8% (active).

Question: For COC(=O)[C@H]1[C@H]2C[C@H]3c4[nH]c5ccccc5c4CCN3C[C@@H]2CC[C@@H]1O, which protection from H2O2 cell death is on record?
Answer: Its protection from H2O2 cell death is -2.1% and 1%.

Question: With Cc1c(Cl)c([N+](=O)[O-])nn1Cc1ccc(C(=O)N/N=C\c2cc(Cl)ccc2O)o1 as the compound, how does the protection from H2O2 cell death read?
Answer: Its protection from H2O2 cell death is 67.5% (active).

Question: With COc1ccc(-c2ccc3[nH]c4c(c3c2)CCN2C[C@H]3[C@H](C)ON(C)[C@H]3C[C@@H]42)cc1 as the compound, how does the protection from H2O2 cell death read?
Answer: Its protection from H2O2 cell death is 54.5% (active).

Question: Which protection from H2O2 cell death does the source give for COC(=O)C1=C(C)NC(=O)/C1=C/c1ccc(CNS(=O)(=O)c2ccc(C)cc2)o1 here?
Answer: The protection from H2O2 cell death was 2.9%.

Question: With CCOC(=O)N1CCN(Cc2oc(CO)cc(=O)c2O)CC1 as the compound, how does the protection from H2O2 cell death read?
Answer: The protection from H2O2 cell death was 13%.

Question: With Cc1nn(Cc2ccccc2Cl)c(C)c1NC(=O)Cn1nc([N+](=O)[O-])c(Cl)c1C as the compound, how does the protection from H2O2 cell death read?
Answer: The protection from H2O2 cell death was 15.4%.
